The campaign covered roughly 190,000 compounds. About 810 (0.43%) were called active. The entries come from a sample that favours actives as a whole. A number with no mark means an inactive call. Cut-off read from the data, not from the text of the source: active = inhibition above about 50%; inactive = the rest.
Molecular target: Mannose-6-phosphate isomerase (Homo sapiens) (UniProt P34949)
Assay: MPI enzyme activity inhibition – biochemical, fluorescence intensity, coupled assay, primary screen (AID 1209);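 note: plate controls were DMSO vehicle for no effect and wells lacking substrate for full effect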
Settings: purified PMI enzyme, at 20 µM, hits give high values

Mannose-6-phosphate isomerase (Homo sapiens), sequence (P34949 whole entry, looked up): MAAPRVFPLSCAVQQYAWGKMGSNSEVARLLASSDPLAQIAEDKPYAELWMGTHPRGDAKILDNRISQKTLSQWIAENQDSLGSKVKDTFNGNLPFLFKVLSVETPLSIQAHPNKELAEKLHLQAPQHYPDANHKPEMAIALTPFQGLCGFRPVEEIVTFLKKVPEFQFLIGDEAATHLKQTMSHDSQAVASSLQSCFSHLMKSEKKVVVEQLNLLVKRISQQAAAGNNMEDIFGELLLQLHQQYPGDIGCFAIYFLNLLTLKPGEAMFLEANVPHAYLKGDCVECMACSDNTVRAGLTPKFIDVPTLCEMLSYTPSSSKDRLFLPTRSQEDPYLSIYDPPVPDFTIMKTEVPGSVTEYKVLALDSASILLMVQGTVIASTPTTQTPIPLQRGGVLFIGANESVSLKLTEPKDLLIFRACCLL

Compared with `CCC1N=C(SC)NC(C)=C1C(=O)c1ccccc1` (centres undefined), `CC(C)(C)C(=O)CSc1nnc(Nc2ccccc2)s1` is higher in inhibition: -36.6% for the first, 39.6% for the second.

First: CCOc1ccc(Cn2nnc(C(=O)Nc3cc(C)cc(C)c3)c2N)cc1
Second: Cc1cc(C)cc(NC(=S)N2CCN(c3ccc(F)cc3)CC2)c1
The inhibition of the first is higher: 18.5% for the first, 10% for the second.

Compared with `CC(C)(C)NC(=O)Nc1ccc2nccnc2c1`, `OCCCNC(=S)Nc1ccc2nccnc2c1` is lower in inhibition: 4.4% for the first, -2.7% for the second.

Going from `CNC(=S)Nc1ccc2nc(C)c(C)nc2c1` to `COc1ccc(NC(=S)Nc2ccc3nc(C)c(C)nc3c2)cc1`, the inhibition rises from 2.5% to 45%.

First: Fc1ccc(NC(=S)Nc2nccs2)cc1
Second: CC(=O)Nc1ccc(NC(=S)Nc2ccc(F)cc2)cc1
The inhibition of the first is lower: 2.2% for the first, 3.2% for the second.

First: CCN(CC)CCNC(=S)Nc1ccc(F)cc1
Second: CCN(CC)CCNCc1ccc(-c2ccc(Cl)cc2)o1
The inhibition of the first is higher: -2.1% for the first, -7% for the second.

Compared with `Cc1nc2ccc(NC(=O)N(C(C)C)C(C)C)cc2s1`, `COc1ccc(N(C)C(=O)Nc2ccc3c(c2)nnn3C)cc1` is higher in inhibition: 3% for the first, 15.5% for the second.

First: Cc1c(Nc2nc(-c3ccc(Cl)cc3)cs2)c(=O)n(-c2ccccc2)n1C
Second: COc1ccc(N=C2SCC(=O)N2Cc2ccccc2)cc1
The inhibition of the first is higher: 20.6% for the first, -10.8% for the second.

First: COc1ccc(N2CCN(C(=O)c3ccc(F)cc3)CC2)c([N+](=O)[O-])c1
Second: Cc1ccccc1C(=O)c1c[nH]c(C(=O)N2CCN(c3ccccc3F)CC2)c1
The inhibition of the first is lower: -4.8% for the first, 7.5% for the second.

First: COCCN(C(=O)Cn1nnc2ccccc21)C(C(=O)NC1CCCC1)c1ccc(OC)cc1OC (centres undefined)
Second: COc1ccc(OC)c(NC(=O)CN2C(=O)C3(OCCCO3)c3ccccc32)c1
The inhibition of the first is lower: -10.6% for the first, 11% for the second.

Going from `CCc1cccc(CC)c1-n1c(SCC(=O)c2c(N)n(C)c(=O)n(C)c2=O)nnc1-c1cccnc1` to `C=CCn1c(SCc2ccccc2)nnc1-c1cccnc1`, the inhibition falls from 17.2% to 1.3%.

First: CN(Cc1nc2ccccc2c(=O)[nH]1)CC(O)COCc1ccco1 (centres undefined)
Second: Cc1csc(NC(=O)CSc2nc3ccccc3c(=O)[nH]2)n1
The inhibition of the first is higher: 11.4% for the first, 0.4% for the second.

Compared with `CCNc1nc(CSc2ccccc2)nc2sc(C)c(C)c12`, `CCc1c(C)sc(NC(=O)CSc2nc3c(c(C(F)(F)F)n2)CCc2ccccc2-3)c1C#N` is lower in inhibition: 30.5% for the first, 0.3% for the second.

First: CCn1c(SCC(=O)N/N=C/c2ccc(C)o2)nnc1-c1ccc(C)cc1
Second: Cc1ccc(SCC(=O)NC(=O)NCc2ccco2)cc1C
The inhibition of the first is higher: 0.6% for the first, -3.3% for the second.

First: CCN1CCN(CCCNC(=O)C(=O)c2c(C)[nH]c3ccccc23)CC1
Second: Cc1cc(NCCCN2CCOCC2)n2nc(C)c(-c3ccccc3)c2n1
The inhibition of the first is lower: -6.7% for the first, -1.9% for the second.

Compared with `O=C(COC(=O)c1ccc(Br)cc1)NCc1ccc(F)cc1`, `Cc1noc(C)c1COc1ccc(C(=O)OCC(=O)NCc2ccccc2Cl)cc1` is higher in inhibition: -1.2% for the first, 22.4% for the second.

Compared with `COC(=O)c1ccc(CSc2nnc(C)s2)cc1`, `CC(C)(C)Cc1nnc(NC(=O)Cc2ccc([N+](=O)[O-])cc2)s1` is lower in inhibition: 8.5% for the first, -4.5% for the second.

Compared with `CC(C)(CO)NC(=O)CC1C(=O)NCCN1CC(c1ccccc1)c1ccccc1` (centres undefined), `CC(C)(C)NC(=O)COC(=O)/C=C/c1ccccc1[N+](=O)[O-]` is higher in inhibition: -1.4% for the first, 1.1% for the second.

Going from `COC(=O)c1cccc(NC(=O)CCc2cc(OC)c(OC)c(OC)c2)c1` to `COc1cc(-c2nnco2)cc(OC)c1OC`, the inhibition rises from -5.4% to 15%.

First: COCCn1c(SCCN2CCCCC2)nc2ccccc2c1=O
Second: O=C(CN1CCCC1)Nc1cc(F)ccc1F
The inhibition of the first is higher: 3.5% for the first, -1.6% for the second.

First: CCOc1ccc(NC(=S)Nc2ccc3nsnc3c2)cc1
Second: COc1ccc(NC(=S)Nc2ccc3snnc3c2)cc1
The inhibition of the first is higher: 46.4% for the first, 25% for the second.

Compared with `COc1ccc(NC(=O)Nc2ccc3nccnc3c2)cc1`, `COc1ccc(NC(=O)c2ccc3nccnc3c2)cc1` is higher in inhibition: -6.9% for the first, -5.2% for the second.

Compared with `COc1cccc(NC(=O)Nc2ccc3nsnc3c2)c1`, `COc1ccc(N=c2sc3ccccc3n2C)cc1` is higher in inhibition: 1.7% for the first, 5.6% for the second.

Going from `CCOC(=O)c1sc(NS(=O)(=O)c2ccc(C)cc2)nc1C` to `CC(=O)N(Cc1ccc(Br)cc1)c1cccc(C)c1C`, the inhibition falls from 5.9% to 5.3%.

Going from `CCOc1ccc(-c2noc(CCC(N)=O)n2)cc1OCC` to `CCN(CCn1cccn1)C(=O)c1cc(COc2c(F)cccc2F)on1`, the inhibition rises from -7.6% to 5.3%.

Compared with `C[C@H]1CC[C@H]2C(=O)N3[C@H](c4cccc(N5CCCC5=O)c4)[C@@H](C)CC[C@H]3C(=O)N2[C@@H]1c1cccc(N2CCCC2=O)c1`, `CCOC(=O)N1CCC(N2Cc3cccc(C(=O)Nc4cccc(F)c4)c3C2=O)CC1` is lower in inhibition: -17.4% for the first, -24.4% for the second.

Compared with `CCOC(=O)C1CCN(C(=O)c2c(-c3c(Cl)cccc3Cl)noc2C)CC1`, `CC1CC(C)(C)NC(=S)N1CCCC(=O)N1CCN(c2ccccc2F)CC1` (centres undefined) is lower in inhibition: 9.4% for the first, -3.8% for the second.

First: COc1cc(N=C(N)N=C(N)N)cc(OC)c1
Second: COc1cc(N=C2C(=O)N3c4c(cccc42)C(C)=CC3(C)C)cc(OC)c1
The inhibition of the first is lower: -0.7% for the first, 34.1% for the second.

In the case of `COc1cc(-c2nnc(-c3cc(OC)c(OC)c(OC)c3)o2)cc(OC)c1OC`, the inhibition is reported as 7.6%.

`COc1ccc(N(C)C(=S)Nc2ccc3nc(C)c(C)nc3c2)cc1` was tested, and the inhibition was 53.7% (active).
`Fc1ccc(NC(=S)Nc2ccc3nccnc3c2)cc1` was tested, and the inhibition was 56.3% (active).
In the case of `CC(C)N(C(=O)Nc1ccc2nccnc2c1)C(C)C`, the inhibition is reported as 65.4% (active).
With `CCN(CC)c1ccc(NC(=S)Nc2ccc(F)cc2)cc1` the inhibition was 53.4% (active).
`COc1ccc(NC(=S)Nc2ccc3nccnc3c2)cc1` was tested, and the inhibition was 83.8% (active).
With `COc1ccc(NC(=S)Nc2ccc3nsnc3c2)cc1` the inhibition was 64.2% (active).
With `COc1ccc(N(C)C(=O)Nc2ccc3nsnc3c2)cc1` the inhibition was 58.7% (active).
